# LDHA inh = inhibitors of human lactate dehydrogenase A. purified LDHA, NADH/diaphorase-resazurin fluorescence; hits give low values. activity change, % (values are at about 110 or 230 µM). 480,000 compounds, 0.15% hits. AID 1347041; in the data active = activity change below about -30%; inconclusive = mostly about -25% to -30%;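 also: plate controls were DMSO wells for no effect and wells without enzyme for full effect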
#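 Enzyme activity of human lactate dehydrogenase 5 (2 nM; 0.06 mM NADH, 0.2 mM pyruvate, 5 min, RT) is measured via a resazurin/diaphorase fluorescence readout of residual NADH.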
# IL1B secr inh = inhibitors of inflammasome signaling (IL-1 beta secretion); THP-1 LPS/ATP IL-1B secretion, AlphaLISA, 16 h; hits give low values; activity change, % at 57.5 µM; 360,000 compounds, 4.7% hits; in the data active = activity change below about -50%; inconclusive = mostly about -30% to -49%
#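 Secreted IL-1B measured by AlphaLISA bead assay after 16 h compound exposure of THP-1 cells; compounds (final up to 57.5 uM) added 1 h before LPS (250 ng/mL) and ATP (1.25 mM) stimulation; lower signal means less secretion.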
# RORg inh = ROR gamma (mouse) transcription inhibition | 310,000 compounds, 5.4% hits | P51450 | AID 2551 | Potency, µM (doses to about 53.6 µM), for the others: top-dose activity change, negative = inhibition, most hits filed as inhibitors | Drosophila S2 Gal4-RORgamma UAS-luciferase reporter, 20 h; also: potency is read from the fitted curve at half-maximal effect; nearly all actives have a fitted effect of over 60% in size
# Target sequence (P51450 whole entry, looked up, the tested form may be a part): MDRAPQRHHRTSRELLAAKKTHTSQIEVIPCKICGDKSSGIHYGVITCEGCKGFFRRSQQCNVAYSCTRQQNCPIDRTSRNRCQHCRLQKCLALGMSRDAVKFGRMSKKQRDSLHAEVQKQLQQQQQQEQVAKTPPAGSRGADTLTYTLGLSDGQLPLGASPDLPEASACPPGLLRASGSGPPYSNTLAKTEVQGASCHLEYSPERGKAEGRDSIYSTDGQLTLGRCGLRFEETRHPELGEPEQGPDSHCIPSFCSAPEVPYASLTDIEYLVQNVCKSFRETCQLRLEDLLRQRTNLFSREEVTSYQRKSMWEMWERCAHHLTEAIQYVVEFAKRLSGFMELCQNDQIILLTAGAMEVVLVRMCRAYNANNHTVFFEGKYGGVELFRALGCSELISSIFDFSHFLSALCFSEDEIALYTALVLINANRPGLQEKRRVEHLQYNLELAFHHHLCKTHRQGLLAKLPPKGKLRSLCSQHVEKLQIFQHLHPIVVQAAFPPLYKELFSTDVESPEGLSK
#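 Schneider cells (Drosophila), stable Gal4 DBD–ROR gamma + UAS-luc; 1 hr cmpd preincubation; Cu2+ induction 700 uM final; 20 hr ambient; luminescence.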
# DT40 TDP1 no CPT = qHTS for Inhibitors of human tyrosyl-DNA phosphodiesterase 1 (TDP1): qHTS in cells in absence of CPT. DT40 Tdp1-/- hTDP1 cells, no CPT, ATP luminescence, 48 h. Potency, µM (doses to about 46.2 µM), inactives show top-dose activity change, negative = growth inhibition, usual class: inhibitors. 420,000 compounds, 15% hits; also: potency is read from the fitted curve at half-maximal effect; nearly all actives have a fitted effect of over 55% in size
#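 DT40 Tdp1-/-;hTDP1 cells, no CPT (DMSO vehicle only), 400 cells/well; compounds pin-transferred; ≥48 hr, 37 °C; CellTiter-Glo 30 min RT dark, luminescence read.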
# VP16 counter = inhibits Gal4-VP16 luciferase reporter, ROR gamma counter-screen. Drosophila S2 Gal4-VP16 UAS-luciferase, luminescence, 20 h. Potency, µM (titrated, usually from 53.6 µM), inactives show top-dose activity, negative = inhibition, most hits filed as inhibitors. 310,000 compounds, 3.5% hits;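 also: Gal4-VP16 expression switched on by copper sulfate through the metallothionein promoter; potency is read from the fitted curve at half-maximal effect; nearly all actives have a fitted effect of over 50% in size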
# TDP1 cell CPT = growth inhibition of DT40 Tdp1-/-;hTDP1 cells with camptothecin (screen for TDP1 inhibitors). chicken DT40 Tdp1-/-;hTDP1 cells + 20 nM CPT, ATP luminescence, 48 h. Potency, µM (doses to about 46.2 µM), inactives show at the top dose activity change, negative = growth inhibition, actives largely listed as inhibitors. AID 686979. 420,000 compounds, 12% hits; also: potency is read from the fitted curve at half-maximal effect; nearly all actives have a fitted effect of over 55% in size
#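 Chicken DT40 Tdp1-/- cells complemented with human TDP1, 400 cells/well, exposed to compounds plus 20 nM camptothecin for at least 48 h at 37 C; viability read as ATP content by CellTiter-Glo luminescence.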
# * hit, by the source's call; ? = inconclusive; . = not tested or not shown; ! = not confirmed by another sample. Sampled rows, rich in hits. Any-hit rate of the full collection: about 18%. Unless noted, calls follow the shape of the dose curve; as a rule, active = well fitted curve in the direction sought with a large enough effect; inconclusive = small, poorly fitted or top-dose-only effect, or another doubt; inactive = no such curve, though single readings can be large; an effect the other way counts as inactive or inconclusive. Unless noted, % is scaled to controls: 0 for no effect and ±100 for the full control effect.
SMILES,LDHA inh,IL1B secr inh,RORg inh,DT40 TDP1 no CPT,VP16 counter,TDP1 cell CPT
CCn1nc(-c2ccccc2C)nc2c(=O)n(C)c(=O)nc1-2,24,.,.,1µM*,.,1µM*
c1ccc(C2NCCc3ccccc32)cc1 (configuration not stated),-4,-7,-15%,26µM*,2%,?
Cc1onc(-c2ccccc2Cl)c1C(=O)N(Cc1nc(-c2ccccc2)no1)C1CCCCC1,-12,7,0%,18µM*,3%,?
O=C(N/N=C/c1c2ccccc2cc2ccccc12)c1cccs1,0,.,.,.,.,.
Cc1ccccc1NC(=O)CCc1c(C)nn(-c2ccc(N3CCCCC3)nn2)c1C,-4,1,-19%,21µM*!,8%,16µM*
N#Cc1c(NC(=O)CSc2ncnc3ccccc23)sc2c1CCC2,4,.,.,.,.,.
O=C(Nc1ccc2oc(-c3ccc(F)cc3)cc(=O)c2c1)c1cccs1,-1,.,.,.,.,.
O=C(Nc1cc(C(F)(F)F)ccc1C(=O)O)c1ccc(F)cc1F,-3,.,.,.,.,.
CC(C)C[C@H]1CN([C@@H](CC(C)C)CN2CCC[C@H]2CN2C(=O)C(=O)NC[C@@H]2Cc2ccc(O)cc2)C(=O)C(=O)N1CC1CCCCCC1,-4,-52*,.,?,.,?
COc1ccc(CN2C(=O)C(NC(=O)c3ccc(C)cc3)(C(F)(F)F)N=C2c2ccccc2)cc1 (configuration not stated),-1,.,.,23µM*,.,23µM*
CC(C)Cc1ccc(/C=C/C(=O)NC2CC2)cc1,-4,-23,?,?,16µM*,-22%
N#CC(c1cccc(Cl)c1)c1ccc2c(C(F)(F)F)cc(C(F)(F)F)nc2n1 (configuration not stated),-4,-105*,5µM*,1.6µM*,4µM*,1.5µM*
O=[N+]([O-])c1ccc(/C=C/c2ccc3cccc(O)c3n2)cc1,-1,7,2.5µM*,16µM*,?,21µM*
Cc1[nH]c2ccccc2c1C(=O)CN1CCC2(CC1)OCCO2,0,-3,-13%,-26%,-10%,-12%
Cc1cccc2sc(NC(=O)c3cc(S(=O)(=O)N(C)C)ccc3N3CCCC3)nc12,-5,-124*,31%,18µM*,-5%,?
O=C1CN(C(=O)c2cc(-c3ccccn3)nc3cc(F)ccc23)CCN1,6,.,.,.,.,.
CCOc1cccc(-c2cc(C(=O)O)c3ccc(C)c(C)c3n2)c1,3,.,.,.,.,.
Cc1cc(Cl)ccc1NNC(N)=S,30,-13,?,-27%,?,-24%
Cc1cccc(C(C#N)c2nc3ccccc3nc2C(F)(F)F)c1 (configuration not stated),1,12,.,-26%,.,-5%
CCOC(=O)c1ccc(N2C(=O)CC(SCC(=O)Nc3ccc(S(N)(=O)=O)cc3)C2=O)cc1 (configuration not stated),-11,2,?,?,?,23µM*
CCOc1ccc(-c2nnc(NC(=O)Cc3cc(OC)c(OC)c(OC)c3)o2)cc1,1,0,11µM*,8%,?,1%
CCCOc1ccc(/C=C/C(=O)Nc2cc(C(C)(C)C)ccc2OC)cc1OC,9,.,.,.,.,.
CCN(C(=O)COC(=O)/C=C/c1ccccc1Cl)c1c(N)n(Cc2ccccc2)c(=O)[nH]c1=O,-14,-13,.,?,.,?
COC(=O)c1ccc(N2C(=O)CC(SCC(=O)Nc3ccc(OC)cc3)C2=O)cc1 (configuration not stated),-4,5,-35%,5.2µM*,-14%,15µM*

# Source: PubChem
